Test results as given in the supplement of paper PMC7858590.
Values joined by “and” are separate entries in the source; they are usually repeats but may differ in a detail not shown here. Equal entries are not always repeated. ± gives the standard deviation of the averaged measurements. Over roughly 3,800 compounds, “cell shape (eccentricity) Z-score vs DMSO control” has its median near 1.1; the lowest 2% begin near -4.7. The list comes from a sample in which the lowest values are over-represented; it also holds similar structures and randomly drawn compounds.

These compounds were tested on human monocyte-derived macrophages (M0) (assay: cell shape (eccentricity) Z-score vs DMSO control; higher = more elongated, M2-like morphology). Settings: 20 µM; 24 h; macrophage state: M0 (M-CSF).
Description: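 Primary human monocyte-derived macrophages (M-CSF differentiated, pooled from 4 donors, 5000 cells/well in 384-well plates) were treated with each compound at 20 uM for 24 h, then fixed and stained with phalloidin/DAPI and imaged on an Opera Phenix (6 fields, about 1000 cells/well). Cell eccentricity was measured with CellProfiler, and a Z-score (t-test) was computed against 4 DMSO control wells in the same row. Negative values mean round (M1-like) cells and positive values mean elongated (M2-like) cells; the paper's hit cutoffs are Z <= -4 (M1) and Z >= 6 (M2). Scale: negative = round, M1-like.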

| SMILES | cell shape (Z-score) |
| --- | --- |
| CC[N+](CC)(CC(=O)Nc1c(C)cccc1C)Cc1ccccc1 | 1.74 |
| C=C(NC(=O)C(=C)NC(=O)c1csc(C2=N[C@H]3c4csc(n4)[C@H]4NC(=O)c5csc(n5)[C@H]([C@@](C)(O)[C@@H](C)O)NC(=O)[C@H]5CSC(=N5)C(=CC)NC(=O)[C@H]([C@@H](C)O)NC(=O)c5csc(n5)[C@]3(CC2)NC(=O)[C@H](C)NC(=O)C(=C)NC(=O)[C@H](C)NC(=O)[C@H](C(C)CC)N[C@@H]2C=Cc3c([C@H](C)O)cc(nc3[C@H]2O)C(=O)O[C@@H]4C)n1)C(N)=O (some centres not stated) | -6.13 |
| Cc1ccc2ccc3ccc(C)nc3c2n1 | 3.48 |
| COC(=O)C(CCCNC(=N)N)NC(=O)CCCc1c(-c2ccccc2)[nH]c2c(F)cc(F)cc12 (configuration not stated) | 6.11 |
| CC1OC(OC2C(CO)OC(OC(=O)[C@]34CCC(C)(C)CC3C3=CCC5[C@@]6(C)CC[C@H](OC7OC(C)C(OC8OCC(O)(COC9OCC(O)C(OC%10OCC(OC%11OCC(O)(CO)C%11O)C(O)C%10O)C9O)C8O)C(O)C7O)C(C)(C)C6CC[C@@]5(C)[C@]3(C)CC4)C(O)C2O)C(O)C(O)C1O (some centres not stated) | 2.74 |
| N=C(N)NCCNS(=O)(=O)c1cccc2cnccc12 | 5.63 |
| OCc1ccc(-c2ccc(-c3ccc(CO)s3)o2)s1 | -3.3 and -5.19 |
| CON=C(C(=O)NC1C(=O)N2C(C(=O)O)=C(CSc3nc(=O)c(=O)[nH]n3C)CSC12)c1csc(N)n1 (configuration not stated) | -0.265 |
| c1ccc(COCCCc2cnc[nH]2)cc1 | 2.2 |
| Cc1ccc(/C(=C\CN2CCCC2)c2ccccn2)cc1 | 1.6 |
| O=C1c2ccc(Nc3ccc(F)cc3F)cc2CCc2ccc(OC[C@H](O)CO)cc21 | -6.5 |
| Cc1cc2nc3c(=O)[nH]c(=O)nc-3n(C)c2cc1C=O | -7.12 |
| COc1cc2oc(-c3ccccc3)cc(=O)c2c(O)c1OC | 3.73 |
| COC(=O)C1=CO[C@@H](O[C@@H]2O[C@H](CO)[C@@H](O)[C@H](O)[C@H]2O)[C@H]2[C@@H]1C=CC21C=C([C@H](C)O)C(=O)O1 (some centres not stated) | 2.96 |
| C=C1CCC[C@]2(C)CC[C@@](O)(C(=C)C(=O)O)C[C@@H]12 | -0.504 |
| CC(C)CC1NC(=O)C(C)NC1=O (configuration not stated) | -5.83 |
| O=C(/C=C/c1ccc(O)cc1)CC(=O)/C=C/c1ccc(O)cc1 | -1.34 |
| CC(=O)O[C@H]1C[C@@H](OC(C)=O)C(C)(C)C2C[C@@H](OC(C)=O)[C@]3(C)C(CC[C@@]4(C)[C@H](c5ccoc5)OC(=O)[C@H]5O[C@]543)[C@]21C (some centres not stated) | -2.55 |
| Cc1cccc(C)c1NC(=O)C[N+](C)(C)C | -4.98 |
| CCn1cc(C(=O)O)c(=O)c2cc(F)c(N3CCN(C)CC3)cc21 | -1.21 |
| CC1OC(OC2C(O[C@H]3OC[C@](O)(CO)[C@H]3O)COC(O[C@@H]3[C@@H](O)[C@@H](O)[C@H](OC4C(OC(=O)[C@]56CCC(C)(C)CC5C5=CCC7[C@@]8(C)C[C@H](O)[C@H](OC9OC(CO)C(O)C(O)C9O)[C@@](C)(CO)C8[C@H](O)C[C@@]7(C)[C@]5(C)CC6)OCC(O)C4O)O[C@H]3C)C2O)C(O)C(O)C1O (some centres not stated) | -5.84 |
| CC1=C(CO)C(=O)OC([C@@H](C)[C@H]2CCC3C4CC=C5C[C@@H](O[C@@H]6O[C@H](CO)[C@@H](O)[C@H](O)[C@H]6O)C[C@H](O)[C@]5(C)C4CC[C@@]32C)C1 (some centres not stated) | 1.5 |

| SMILES | cell shape (Z-score) |
| --- | --- |
| Nc1ccc(-c2nc3ccc(-c4nc5ccc(N)cc5[nH]4)cc3[nH]2)cc1 | -0.879 |
| CC(C)=CCc1c(O)cc(O)c2c1OC(c1ccc(O)c(O)c1)CC2=O (configuration not stated) | 1.24 |
| Cc1cc(O)cc2oc3cc(O)cc(O)c3c(=O)c12 | -1.58 |
| CCC[C@@H]1C[C@@H](C(=O)NC(C(C)Cl)C2O[C@H](SC)[C@H](O)[C@@H](O)[C@H]2O)N(C)C1 (some centres not stated) | 3.16 |
| Cc1cc(N2CCCCC2)nc2ccccc12 | 0.281 |
| CC(Cc1ccc(O)c(O)c1)(NN)C(=O)O (configuration not stated) | -0.173 |
| CC(=O)Nc1ccc(C(=O)Nc2ccccc2N)cc1 | -3.16 ± 2.7 |
| C[C@@H](NC(=O)/C(C#N)=C\c1ccc(O)c(O)c1)c1ccccc1 | 0.038 |
| Cn1c(=O)c2c(n(C)c1=O)n(C)c(=O)n2C | 0.458 |
| Cc1noc(NS(=O)(=O)c2ccc(N)cc2)c1C | 2.76 |
| Cc1cc(O)c(C)c2c1Oc1c(C)c(O)cc(C)c1C(=O)O2 | -6.49 |
| CC/C(=C(/CC)c1ccc(O)cc1)c1ccc(O)cc1 | 1.77 |
| CCCCCCCNS(=O)(=O)c1cccc2c(Cl)cccc12 | 0.986 |
| CC(=O)Oc1cc2c(c(C)c1OC(C)=O)CC=C1[C@@]2(C)CC[C@@]2(C)C3C[C@](C)(C(=O)O)CC[C@]3(C)CC[C@]12C (some centres not stated) | -13.8 |
| CNCCC(Oc1ccccc1OC)c1ccccc1 (configuration not stated) | 1.09 |
| N=C(N)Nc1ccc(Cl)cc1 | 0.554 |
| Cc1cc(O)c2c(c1)C(=O)C1=C(C2=O)C(O)C(O)C(O)C1O (configuration not stated) | -13.9 |
| C=CC(=O)Nc1cccc(Sc2nc(Nc3ccc(N4CCN(C)CC4)cc3)ncc2Cl)c1 | 0.842 |
| CCCCCC1C(=O)O/C(=C\C(=O)O)C1=O (configuration not stated) | -1.15 |
| COc1cc(C)c(C(=O)O[C@H]2[C@@H](OC(C)=O)[C@H](n3ccc(=O)[nH]c3=O)O[C@@H]2CO)c(OC)c1 | 1.91 ± 0.92 |
| CCNC(=O)[C@@H]1CCCN1C(=O)[C@H](CCCNC(=N)N)NC(=O)[C@H](CC(C)C)NC(=O)[C@@H](COC(C)(C)C)NC(=O)[C@H](Cc1ccc(O)cc1)NC(=O)[C@H](CO)NC(=O)[C@H](Cc1c[nH]c2ccccc12)NC(=O)[C@H](Cc1cnc[nH]1)NC(=O)C1CCC(=O)N1 (some centres not stated) | -0.749 |
| CC1(C)CC[C@]2(C(=O)O[C@@H]3O[C@H](CO)[C@@H](O)[C@H](O)[C@H]3O)CC[C@]3(C)C(=CCC4[C@@]5(C)C[C@H](O)[C@H](O[C@@H]6O[C@H](C(=O)O)[C@@H](O)[C@H](O)[C@H]6O)[C@@](C)(CO)C5CC[C@]43C)C2C1 (some centres not stated) | 0.273 |

| SMILES | cell shape (Z-score) |
| --- | --- |
| C[C@@H]1O[C@@H](O[C@@H]2[C@@H](O)[C@H](OC(=O)[C@]34CCC(C)(C)CC3C3=CCC5[C@@]6(C)CC[C@H](OC7OC(CO)C(OC8OCC(O)C(O)C8O)C(O)C7O)C(C)(C)C6CC[C@@]5(C)[C@]3(C)CC4O)O[C@H]2CO)[C@H](O)[C@H](O)[C@H]1O[C@H]1OC[C@](O)(CO)[C@H]1O (some centres not stated) | -11.6 |
| CC(C)n1cnc2c(NCc3ccccc3O)nc(NCCCO)nc21 | 3.13 |
| COc1cc2c(c(OC)c1OC)C[C@H]1COC(=O)[C@@H]1Cc1c-2cc(OC)c(OC)c1OC | -9.6 |
| c1ccc2cc(C3=NCCN3)ncc2c1 | -4.69 |
| C=C1C(=O)O[C@@H]2/C=C(\C)CC/C=C(\C)CC[C@@H]12 | -1.08 |
| COc1c2c(cc3occ(-c4ccc5c(c4)OCO5)c(=O)c13)OC(C)(C)C=C2 | 1.71 |
| CS(=O)c1ccc(-c2nc(-c3ccc(F)cc3)c(-c3ccncc3)[nH]2)cc1 (configuration not stated) | 3.26 |
| CC(Nc1nc(N2CCCC2)nc2ccccc12)c1ccccc1 (configuration not stated) | -7.72 |
| Cc1c(Cl)cccc1Nc1ccccc1C(=O)O | 1.66 |
| O=C(Nc1ccc(C(=O)O)c(O)c1)c1ccccc1 | 1.5 |
| CC(=O)NC(C(=O)O[C@H]1CCC(C)(C)[C@@H]2CC=C3C(=O)OCC3(O)[C@@]12C)C(C)C (some centres not stated) | 0.522 ± 0.68 |
| Cc1cc(C)c(CNC(=O)c2cc(-c3ccc(N4CCNCC4)nc3)cc3c2cnn3C(C)C)c(=O)[nH]1 | 3.48 |
| O=C(O)Cc1nn(Cc2nc3cc(C(F)(F)F)ccc3s2)c(=O)c2ccccc12 | 1.57 |
| C#CC1(OCC(O)CN2CCN(c3cccc(C(F)(F)F)c3)CC2)CCCCC1 (configuration not stated) | -7.88 |
| CCN(CC)CCOc1ccc2c(c1)C(=O)c1cc(OCCN(CC)CC)ccc1-2 | 11.9 |
| Nc1cc(-c2ccncc2)c[nH]c1=O | 0.0533 |
| CO[C@@]12[C@@H]3NC3CN1C1=C(C(=O)C(N)=C(C)C1=O)[C@@H]2COC(N)=O (some centres not stated) | -5.51 |
| O=c1c(O)c(-c2ccccc2)oc2ccccc12 | 1.62 |
| C/C=C/C=C/C(=O)c1cc(C)c(O)c(C)c1O | 1.03 |
| CCCC(=O)Nc1ccc(OCC(O)CNC(C)C)c(C(C)=O)c1 (configuration not stated) | 1.65 |
| O=C(O)CCCc1ccccc1 | 0.59 |
| O=C(O)/C=C/c1ccccc1O[C@@H]1O[C@H](CO)[C@@H](O)[C@H](O)[C@H]1O | 1.56 |

| SMILES | cell shape (Z-score) |
| --- | --- |
| CC(C)c1ccc(Cn2ccc3c4c(N)nc(NC5CC5)nc4ccc32)cc1 | -4.69 |
| C=C1C(=O)O[C@H]2C1CCC(C)=C1C(=O)C=C(C)[C@@H]12 (some centres not stated) | -3.7 |
| COc1cc2c(c(OC)c1)C(=O)OC(C)C2 (configuration not stated) | -2.38 |
| C=C1C(=O)OC2CC3(C)CCC=C(CO)C3CC12 (configuration not stated) | -3.71 |
| O=C1C[C@@H](c2ccc(O)c(O)c2)Oc2cc(O[C@@H]3O[C@H](CO)[C@@H](O)[C@H](O)[C@H]3O)cc(O)c21 | 0.661 ± 1.8 |
| CCCCCCCCc1ccc(CCC(N)(CO)CO)cc1 | -5.98 ± 2.9 |
| COC1=CC(=O)CC(C)C12Oc1cc(OC)cc(O)c1C2=O (configuration not stated) | 1.27 |
| O=c1c(OC2OC(CO)C(O)C(O)C2OC2OC(CO)C(O)C(O)C2O)c(-c2ccc(O)cc2)oc2cc(O)cc(O)c12 (configuration not stated) | 0.138 ± 1.7 |
| CC(/C=C/C1(O)C(C)CC(O)CC1(C)C)OC1OC(CO)C(O)C(O)C1O (configuration not stated) | 0.819 |
| CCOC(=O)[C@H](CCc1ccccc1)N[C@@H](C)C(=O)N1Cc2ccccc2C[C@H]1C(=O)O | 2.22 |
| CC(C)N1C[C@@H](C)[C@H](CN(C)Cc2ccc(Oc3ccccc3)cc2)Oc2c(NC(=O)c3ccncc3)cccc2C1=O | 2.27 |
| CC(=O)OCC(=O)[C@@]1(O)CCC2C3CCC4=CC(=O)CC[C@]4(C)C3C(=O)C[C@@]21C (some centres not stated) | -0.245 |
| C#CC1(OCC(O)CN2CCN(c3ccccc3OC)CC2)CCCCC1 (configuration not stated) | -0.311 |
| COC(=O)Nc1nc2cc(SC(C)C)ccc2[nH]1 | -4.88 ± 0.16 |
| C/C=C/C#CC#C[C@@H](O[C@@H]1O[C@H](CO)[C@@H](O)[C@H](O)[C@H]1O)[C@H](O)/C=C/CCCO | -5.71 |
| CC1(C)CC[C@@]2(C(=O)O[C@@H]3O[C@H](CO)[C@@H](O)[C@H](O)[C@H]3O)C(C1)C1=CCC3[C@@]4(C)CC[C@@H](O[C@@H]5O[C@H](CO)[C@@H](O)[C@H](O)[C@H]5O[C@@H]5O[C@H](CO)[C@@H](O)[C@H](O)[C@H]5O)C(C)(C)C4CC[C@@]3(C)[C@]1(C)C[C@H]2O (some centres not stated) | 0.124 ± 0.97 |
| COc1cc(C)c2c(c1C=O)Oc1c(c(C)c(O)c3c1C(O)OC3=O)OC2=O (configuration not stated) | -1.59 |
| O=Cc1ccccc1O[C@@H]1O[C@H](CO)[C@H](O)[C@@H](O)[C@H]1O | -0.838 |
| COc1c(-c2coc3cc4c(cc3c2=O)CC(O)C(C)(C)O4)ccc2c1C=CC(C)(C)O2 (configuration not stated) | -0.764 |
| C=C1CC(O)C2C(=C)C(=O)OC2C2C(=C)C(OC3OC(CO)C(O)C(OC(=O)/C=C/c4ccc(O)c(O)c4)C3O)CC12 (configuration not stated) | -1.95 |
| Nc1ccc(S(=O)(=O)NC(=O)c2ccccc2)cc1 | 0.441 |
